Most compounds without a hit are left out; they make up all but 19% or so of the library.
HT1080 IDH1KD tx – kills HT-1080 cells with IDH1 knockdown | HT-1080 IDH1 knockdown viability, ATP luminescence, 48 h | AID 686971 | 360,000 tested, 2% active | Potency, µM (series often up to 46.1 µM), actives largely listed as cytotoxic
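% activity derives from luminescence (CellTiter-Glo), normalised to DMSO and no-cell wells. HT-1080-IDH1KD cells, 750/well, had 48 h compound exposure at 37 °C.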
IL-1B inflam inh – inhibitors of inflammasome signaling (IL-1 beta secretion). THP-1 LPS/ATP IL-1B secretion, AlphaLISA, 16 h; stronger effect = lower value. activity change, % at 57.5 µM. 360,000 tested, 4.7% active; in the data active = activity change below about -50%; inconclusive = mostly about -30% to -49%
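THP-1 cells pretreated 1 hr with compounds (up to 57.5 uM final), then stimulated with LPS (250 ng/mL final) plus ATP (1.25 mM final); secreted IL-1B measured by AlphaLISA after 16 hr, decreased signal indicating inhibition.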
TDP1 cell noCPT – qHTS for Inhibitors of human tyrosyl-DNA phosphodiesterase 1 (TDP1): qHTS in cells in absence of CPT; Potency, µM (doses to about 46.2 µM), actives largely listed as inhibitors; DT40 Tdp1-/- hTDP1 cells, no CPT, ATP luminescence, 48 h; 420,000 tested, 15% active; AID 686978, 2013; note: nearly all actives have a fitted effect of over 55% in size
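Compound effects on proliferation are scored in DT40 Tdp1-/-;hTDP1 cells in the absence of CPT. ATP levels (CellTiter-Glo luminescence) are recorded after a ≥48 hr, 37 °C incubation.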
TDP1 cell CPT – DT40-hTDP1 cell growth loss with CPT. chicken DT40 Tdp1-/-;hTDP1 cells + 20 nM CPT, ATP luminescence, 48 h. Potency, µM (highest dose often 46.2 µM), actives largely listed as inhibitors. 420,000 tested, 12% active. AID 686979; note: nearly all actives have a fitted effect of over 55% in size
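Chicken DT40 Tdp1-/- cells complemented with human TDP1, 400 cells/well, exposed to compounds plus 20 nM camptothecin for at least 48 h at 37 C; viability read as ATP content by CellTiter-Glo luminescence.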
HT1080NT lethal – kills 2HG-producing HT-1080-NT fibrosarcoma cells. HT-1080-NT fibrosarcoma viability, CellTiter-Glo ATP luminescence, 48 h. Potency, µM (series often up to 46.1 µM), most hits filed as cytotoxic. 360,000 tested, 1.6% active. AID 686970;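 note: NT is the 2HG producing partner of a matched IDH1 knockdown line; nearly all actives have a fitted effect of over 55% in size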
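Luminescent CellTiter-Glo readout after 48 hours of compound exposure at 37 degrees C defined viability of HT-1080-NT cells. Activity was normalized to DMSO wells and cell-free media wells; concentration-response curves were fitted and assigned curve classes.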
Large screens that a line does not name were inactive. Unless noted, calls come from the whole dose curve; as a rule, active = well fitted curve in the direction sought with a large enough effect; inconclusive = small, poorly fitted or top-dose-only effect, or another doubt; inactive = no such curve, though single readings can be large; an effect the other way counts as inactive or inconclusive.

OCCCCNCc1cc(Br)ccc1OCc1ccccc1F	IL-1B inflam inh -70, TDP1 cell noCPT inconclusive, TDP1 cell CPT inconclusive
O=C(Nc1ccccc1Cl)c1cnccn1	none
COc1ccc(NC(=O)N2CCCC2C(=O)NCCc2ccccc2)cc1 (stereo not drawn)	none
Cc1ccc(S(=O)(=O)Nc2c(C)nn(C)c2C)cc1C	TDP1 cell noCPT 13µM, TDP1 cell CPT 21µM
CCCC(C(=O)NC1CCCC1)N(Cc1ccc2c(c1)OCO2)C(=O)c1snc(C(N)=O)c1N (stereo not drawn)	IL-1B inflam inh -53, TDP1 cell noCPT inconclusive, TDP1 cell CPT inconclusive
CC(=O)NC(c1cccc([N+](=O)[O-])c1)c1c(OC(C)=O)ccc2ccccc12 (stereo not drawn)	TDP1 cell noCPT inconclusive
Cc1c(C#N)c(O)n(C)c(=O)c1N=Nc1ccc(S(N)(=O)=O)cc1	TDP1 cell noCPT 13µM, TDP1 cell CPT inconclusive
COc1ccc(C(CNC(=O)c2cccc(S(=O)(=O)N3CCCc4ccccc43)c2)N(C)C)cc1 (stereo not drawn)	HT1080 IDH1KD tx inconclusive, IL-1B inflam inh -54, TDP1 cell noCPT inconclusive, TDP1 cell CPT inconclusive
COc1cccc(-c2cc3nc(C)cc(N4CCN(C(=O)c5ccoc5)CC4)n3n2)c1	TDP1 cell noCPT 21µM, TDP1 cell CPT inconclusive
CCCCNC(=O)c1ccc(S(=O)(=O)c2ccc(Cl)cc2)c(NC(C)=O)c1	none
O=c1[nH]c2cc([N+](=O)[O-])cc(Cl)c2c2ccccc12	TDP1 cell noCPT inconclusive, TDP1 cell CPT inconclusive
O=c1n(Cc2ccccc2)c(O)c2n1Cc1ccccc1N=C2c1ccc(C(F)(F)F)cc1	TDP1 cell noCPT inconclusive, TDP1 cell CPT inconclusive
Cn1c(=O)c2c(nc(NCc3cccnc3)n2Cc2cccc(C(F)(F)F)c2)n(C)c1=O	TDP1 cell noCPT 7.3µM, TDP1 cell CPT 18µM, HT1080NT lethal 21µM
COc1cccc(NC(=S)/C(=C(\[O-])c2ccc(OC(F)F)cc2)[n+]2ccccc2)c1	TDP1 cell noCPT 15µM, TDP1 cell CPT 13µM
COc1cccc(Nc2c3c(nc4c(-c5ccccc5)c(C)nn24)CCC3)c1	TDP1 cell noCPT 13µM
COc1cc(-c2nnc(-c3ccc(N4CCOCC4)cc3)o2)cc(OC)c1OC	IL-1B inflam inh inconclusive, TDP1 cell noCPT 5.8µM, TDP1 cell CPT 6.5µM
O=C(NNC(=O)c1cnccn1)c1ccc(Cl)cc1	TDP1 cell noCPT 15µM, TDP1 cell CPT inconclusive
Cc1onc(-c2ccccc2Cl)c1C(=O)N1CCN(c2cccc(Cl)c2)CC1	HT1080 IDH1KD tx 2.1µM, TDP1 cell noCPT 1.5µM, TDP1 cell CPT 1.6µM, HT1080NT lethal 2.6µM
O=C(NNC(=O)c1cccnc1SCc1cccc([N+](=O)[O-])c1)c1ccccn1	HT1080 IDH1KD tx inconclusive, TDP1 cell noCPT 2.6µM, TDP1 cell CPT 4.6µM, HT1080NT lethal inconclusive
COCCNC(=O)C1(C)CCCN(CCSc2ccccc2)C1 (stereo not drawn)	HT1080 IDH1KD tx inconclusive, TDP1 cell noCPT 13µM, TDP1 cell CPT inconclusive
Nc1nc(NCc2ccccc2Cl)c2[nH]cnc2n1	TDP1 cell noCPT inconclusive (no result: HT1080 IDH1KD tx, IL-1B inflam inh, HT1080NT lethal)
CCN(CCNCC(O)COc1ccccc1C(C)C)c1cccc(C)c1 (stereo not drawn)	HT1080 IDH1KD tx 18.4µM, IL-1B inflam inh -103.9, TDP1 cell noCPT 18.4µM, TDP1 cell CPT inconclusive, HT1080NT lethal 20.6µM
Cc1ccc(C(C)NC(=O)COC(=O)C2=COCCO2)cc1C (stereo not drawn)	none
COc1cccc(-c2oc3ccccc3c(=O)c2O)c1	TDP1 cell noCPT 26.6µM, TDP1 cell CPT 26.6µM (no result: HT1080 IDH1KD tx, IL-1B inflam inh, HT1080NT lethal)
COc1ccc(C2=C(C(C)=O)Sc3nnc(-c4ccccc4)n3N2C(C)=O)cc1	TDP1 cell CPT inconclusive (no result: HT1080 IDH1KD tx, IL-1B inflam inh, HT1080NT lethal)
COc1cc(OC)cc(-c2cc3ccc(OC)cc3cn2)c1	HT1080 IDH1KD tx inconclusive, TDP1 cell noCPT 13µM, TDP1 cell CPT 16.4µM, HT1080NT lethal inconclusive
CCOC(=O)c1ccc(NC(=O)N2CCN(c3ccccc3OC)CC2)cc1	TDP1 cell noCPT inconclusive, TDP1 cell CPT inconclusive
CCCNC(=O)c1cc2n(n1)CCCN(Cc1ccc(C)cc1)C2=O	none (no result: HT1080 IDH1KD tx, IL-1B inflam inh, HT1080NT lethal)
Cc1nc2c(-c3ccc(F)cc3)c(C)nn2c(C)c1CCC(=O)N1CCN(c2ccc(F)cc2)CC1	TDP1 cell noCPT 18µM, TDP1 cell CPT 18µM
COC(=O)C[C@H]1C[C@H]2c3cc(NC(=O)CC4CC4)ccc3O[C@H]2[C@H](CO)O1	none
O=C(NC(=S)Nc1ccccc1N1CCOCC1)c1ccc(-c2cc(Cl)ccc2Cl)o1	TDP1 cell noCPT 23µM, TDP1 cell CPT inconclusive
CC(C)NC(=O)C1Cc2c(-c3ccc4c(c3)OCO4)ccnc2O1 (stereo not drawn)	TDP1 cell noCPT inconclusive, TDP1 cell CPT inconclusive
O=c1c(O)c(-c2ccc3c(c2)OCO3)oc2ccccc12	HT1080 IDH1KD tx inconclusive, TDP1 cell noCPT inconclusive, TDP1 cell CPT 18.4µM, HT1080NT lethal inconclusive
CC(=O)N1CCc2cc(Br)cc(S(=O)(=O)CCC(=O)N3CCN(c4ccc(F)cc4)CC3)c21	TDP1 cell noCPT inconclusive (no result: HT1080 IDH1KD tx, IL-1B inflam inh, HT1080NT lethal)
CCCC(=O)C1=C(N(C)c2ccccc2)CC(C)(C)CC1=O	TDP1 cell CPT inconclusive
NNC(=O)Cn1c(-c2nonc2N)nc2ccccc21	none
O=C(O)c1cccnc1Sc1ccc(Br)cc1	TDP1 cell CPT inconclusive
COc1ccc2sc(C)[n+](C)c2c1	TDP1 cell noCPT 18µM, TDP1 cell CPT inconclusive
CS(=O)(=O)c1ccc(C(=O)OCC(=O)N2CCCC2)cc1[N+](=O)[O-]	TDP1 cell noCPT 4µM, TDP1 cell CPT 5µM (no result: HT1080 IDH1KD tx, IL-1B inflam inh, HT1080NT lethal)
COc1cc(NC(=O)C2CCN(S(=O)(=O)c3ccc4[nH]c(=O)oc4c3)CC2)cc(OC)c1	none
Cn1c(=O)c2c(SCC(=O)N3CCc4ccccc43)nc(-c3ccccc3Cl)nc2n(C)c1=O	none (no result: HT1080 IDH1KD tx, IL-1B inflam inh, HT1080NT lethal)
CCCCCCCCCCCCCCCCOCC(COP(=O)([O-])OCC[N+](C)(C)C)OC (stereo not drawn)	TDP1 cell CPT inconclusive (no result: HT1080 IDH1KD tx, IL-1B inflam inh, HT1080NT lethal)
CN(Cc1ccccc1)C(=O)c1ccc(Nc2nc(C(N)Cc3ccccc3)cs2)nc1 (stereo not drawn)	HT1080 IDH1KD tx 20.6µM, TDP1 cell noCPT 13µM, TDP1 cell CPT 14.6µM, HT1080NT lethal inconclusive
Cc1ccc(C)c(NC(=O)c2ccc3c(c2)CCCN3S(C)(=O)=O)c1	none (no result: HT1080 IDH1KD tx, IL-1B inflam inh, HT1080NT lethal)
COc1cccc(-c2cccc(NC(=O)C3CCN(Cc4ccon4)CC3)c2)c1	none
